Compound activity as filed in PubChem BioAssay.
Compounds with a hit are over-represented: about 5.2% of the library has one in this group of screens.
SKN-1 block: C. elegans SKN-1 inhibition. AID 624304. 360,000 compounds, 0.49% hits. inhibition, % at 21.8 µM. C. elegans VP596 Pgst-4::GFP/RFP ratio, acrylamide-induced, 24 h;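 active = interference check ratio from 0.5 to 1.5 plus GFP to RFP signal ratio inhibition reaching or exceeding a fixed threshold, cut at about 30% in these data, passing the limit was not always enough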
esBAF inh: SWI/SNF esBAF complex inhibition. mouse ES cells, Bmi1-luciferase knock-in reporter, 24 h; 100% = twice the neutral-well signal. reporter increase, % at 12.5 µM. 350,000 compounds, 2% hits. AID 602393; in the data active = activation above about 40%;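 note: a rise in the Bmi1 reporter signal indicates esBAF inhibition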
NadD inh: NadD (S. aureus) enzyme inhibition. 360,000 compounds, 0.78% hits. purified NadD enzyme, colorimetric absorbance read-out. AID 602399. inhibition, % at 20 µM; in the data active = inhibition above about 26%
SMARCA2 act: SMARCA2 function activation, primary screen; MG213 cells, MMTV-luciferase reporter, dexamethasone, overnight; activation, % at 9.1 µM; 370,000 compounds, 1% hits; in the data active = activation above about 7.8%
Vif inh: HIV Vif inhibition | HEK293T cells, Vif self-association by quenched fluorescence, imaging, 24 h | inhibition, % at 7.49 µM | 340,000 compounds, 0.35% hits | AID 602346; in the data active = inhibition above about 50%, passing the limit was not always enough
NR3A LBD binder: modulates the human NR3A ligand-binding domain. NR3A LBD differential scanning fluorimetry, Tm shift; 0% = protein alone, 100% = glycine-bound protein. Tm shift relative to glycine control, % at 25 µM. 340,000 compounds, 2.5% hits;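 active = melting temperature shift of at least 10% of the positive control shift, at one fixed dose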
Numbers stand for hits; – = inactive; ? = inconclusive; · = no result given.

SMILES	SKN-1 block	esBAF inh	NadD inh	SMARCA2 act	Vif inh	NR3A LBD binder
CCN(CC)CCNC(=S)N1CCn2c(nc3ccccc32)C1	–	–	–	–	–	–
CN(C)c1ccc(NC(=O)Cn2cc3c(n2)CCCC3)cc1	–	43.8	–	–	–	–
COCCCn1cnc2c(c1=O)c1nc3ccccc3nc1n2CCc1ccccc1	36	·	–	–	–	–
COc1cc2c(cc1OC)/C(=C/C(=O)c1ccc(OC)c([N+](=O)[O-])c1)NCC2	–	–	–	–	53.0	–
NC(=O)c1ncn([C@@H]2O[C@H](CNCc3cnc(N4CCOCC4)nc3)[C@@H](O)[C@H]2O)n1	–	–	–	–	–	13
Brc1ccc(-c2cnc(-c3cccs3)o2)cc1	89	67	–	–	–	–
COc1ccccc1C(=O)NC(=S)Nc1ccc(NC(=O)c2ccco2)cc1	–	–	–	–	–	–
Cc1ccc(O)c(NC(=O)c2noc3c2CCCCC3)c1	–	50.5	–	–	–	–
COc1ccc2nc(NC(=O)c3ccccc3C(=O)O)sc2c1	–	–	–	–	–	–
C[C@@H]1CN([C@H](C)CO)C(=O)c2cc(C#Cc3cccnc3)cnc2O[C@H]1CN(C)C	·	–	·	·	·	·
OCCCn1c(CCNc2nc(-c3ccc(Cl)cc3)cs2)nc2cc(C(F)(F)F)ccc21	–	–	–	–	–	–
COc1cccc(C(=O)Nc2ccc(F)cc2F)c1	–	–	–	–	–	–
Clc1ccccc1-c1nc(-c2ccc(Br)o2)no1	67	–	–	–	–	–
O=C(N/N=C/c1ccccc1O)c1cccc(C(F)(F)F)c1	–	·	–	–	–	–
O=C(Nc1ccc(NC(=S)NC(=O)c2ccco2)cc1)c1ccc(Br)cc1	–	–	–	–	53	·
COC(=O)c1ccc(-c2ccc([C@H]3[C@H]4C=CC[C@@H](C)[C@@H]4C(=O)N3Cc3ccccc3)c(F)c2)cc1	–	58.6	–	–	–	–
CN(C)C(=O)C[C@@H]1CC[C@H]2[C@@H](COC[C@H](O)CN2C(=O)C2CC2)O1	·	–	·	·	·	·
C[C@@H]1CN([C@H](C)CO)C(=O)Cc2cc(NC(=O)C3CCCCC3)ccc2O[C@@H]1CN(C)Cc1ccc(Cl)c(Cl)c1	·	–	·	·	·	·
CCOC(=O)/C=C/[C@H]1CC2(CCO1)SCCCS2	–	55	–	–	–	–
Oc1ccc(Nc2nc(-c3ccccc3F)nc3ccccc23)cc1	–	–	–	–	–	25.2
COc1cc(S(=O)(=O)NCc2ccncc2)c(OC)cc1Br	–	·	–	–	–	–
Cc1cccc(NC(=O)Cn2nnc3ccccc32)c1	–	63.2	–	–	–	–
COc1ccc(-c2cc(=O)[nH][nH]2)cc1OC	–	–	–	–	–	12.7
CCC(=O)Nc1ccc2c(c1)OC[C@@H](C)N(C(=O)COC)C[C@H](C)[C@@H](OC)CN(C)C2=O	·	–	·	·	·	·
COC(=O)C[C@H]1C=C[C@@H](NC(=O)Nc2ccc(C(F)(F)F)cc2)[C@H](CO)O1	·	–	·	·	·	·
SMILES	SKN-1 block	esBAF inh	NadD inh	SMARCA2 act	Vif inh	NR3A LBD binder
C[C@H](CO)N1C[C@H](C)[C@H](CN(C)Cc2ccc(Cl)c(Cl)c2)Oc2ccc(NS(=O)(=O)c3ccccc3)cc2C1=O	·	–	·	·	·	·
COCCCNC(=O)c1ccc2c(=O)n(Cc3ccc4c(c3)OCO4)c(=S)[nH]c2c1	–	–	–	–	–	12
CCC(=O)N1CCCCN2[C@H](CO)[C@@H](c3ccc(C#Cc4ccccc4F)cc3)[C@@H]2C1	·	–	·	·	·	·
CNC[C@H]1Oc2ccc(NS(=O)(=O)c3ccc(C)cc3)cc2C(=O)N([C@H](C)CO)C[C@@H]1C	·	–	·	·	·	·
CCCCOC(=O)Nc1ccc(N2CCCCC2)cc1	46	–	–	–	–	–
CCOC(=O)CCn1nc(-c2ccc(Cl)cc2)cc1N	–	?	–	–	–	10
COc1ccc(C/C(N)=N/OC(=O)COc2ccccc2C)cc1	–	·	–	–	–	11
COc1cccc(Nc2nc(-c3sc(NC(=O)c4ccccc4)nc3C)cs2)c1	–	52	–	–	–	–
O=C(Nc1ccc2c(c1)oc1ccccc12)c1ccc(Br)o1	–	83	–	–	–	29
O=C(Nc1cccc(F)c1)c1ccc(-c2ccccc2Cl)o1	–	75	–	·	–	–
C[C@@H]1CCCCO[C@H](CN(C)C(=O)Nc2ccc(F)cc2)[C@@H](C)CN([C@H](C)CO)C(=O)c2cc(NC(=O)Nc3ccc4c(c3)OCO4)ccc2O1	·	–	·	·	·	·
O=C(Nc1ccc(S(=O)(=O)N2CCOCC2)cc1)c1ccc(Br)o1	–	–	–	–	–	26
O=C(C[C@@H]1CC[C@H]2[C@@H](COC[C@@H](O)CN2C(=O)Nc2cccc(Cl)c2)O1)N1CCCCC1	·	–	·	·	·	·
Cc1ccc(-c2cc(C(=O)Nc3cc(C)ccc3O)no2)cc1	–	–	–	–	–	–
CN(CC1CCCN(CCc2ccccc2F)C1)C(=O)c1ccoc1 (centres undefined)	–	–	–	–	–	–
C[C@@H]1CN([C@H](C)CO)C(=O)c2cccc(NS(C)(=O)=O)c2O[C@@H]1CN(C)S(=O)(=O)c1ccc(F)cc1	·	–	·	·	·	·
O=C(CC1S/C(=N/N=C/C=C/c2ccccc2)NC1=O)Nc1ccc(Cl)c(Cl)c1 (centres undefined)	–	·	–	–	–	37
Cc1cc2cc(CNC(=S)Nc3ccc(OC(F)F)cc3)ccc2n1C	45.9	–	–	–	–	–
Cc1ccc(S(=O)(=O)Nc2ccc(NC(=O)Nc3cccc(C(F)(F)F)c3)cc2)cc1	–	·	–	–	–	37
CC(=O)c1cccc(NC(=O)c2ccc(-c3ccccc3[N+](=O)[O-])o2)c1	–	103.2	–	–	–	–
Cn1cc([N+](=O)[O-])c(C(=O)Nc2ccc3nc(-c4ccccc4)[nH]c3c2)n1	–	?	–	–	–	–
O=C(NCC[C@@H]1CC[C@H](NC(=O)C2CCCC2)[C@H](CO)O1)c1cc(Cl)cc(Cl)c1	·	–	·	·	·	·
O=C(CSc1nc2ccccc2o1)Nc1nc(-c2ccccc2)cs1	–	–	–	–	–	12
CN1/C(=C/C(=S)NC(=O)C2CCC2)C(C)(C)c2ccccc21	41.2	–	–	–	–	–
CC(=O)c1cc(C#N)c(SCc2ccccc2)nc1C	–	·	–	–	–	15
CN1C(=O)c2cc(NC(=O)c3ccc(F)c(F)c3)ccc2OC[C@@H]2O[C@H](CC(=O)N[C@@H]3CCN(Cc4ccccc4)C3)CC[C@H]21	·	–	·	·	·	·
COc1ccc(OCc2cc(C(=O)NCc3nc(C)cs3)no2)c(Cl)c1	–	?	–	–	–	–
Cc1ccn2cc(-c3cccc(S(=O)(=O)N4CCCC4)c3)nc2c1	–	47	–	–	–	–
